Screening results deposited in PubChem by several laboratories.
Most compounds without a hit are left out; they make up all but 0.82% or so of the library.
Keap1-Nrf2 PPI – Keap1-Nrf2 protein-protein interaction inhibitors, primary screen, biochemical, fluorescence polarization, single point | 340,000 tested, 0.15% active | Keap1 Kelch-Nrf2 peptide fluorescence polarization, 1536-well | AID 504523, 2011 | inhibition, % at 9.4 µM | Kelch-like ECH-associated protein 1 (Homo sapiens), Q14145; in the data active = inhibition above about 12%;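 also: human Keap1 Kelch domain with fluorescein labeled Nrf2 9mer peptide probe; higher means more block of Keap1 binding to Nrf2 peptide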
Target sequence (Q14145 whole entry, looked up, the tested form may be a part): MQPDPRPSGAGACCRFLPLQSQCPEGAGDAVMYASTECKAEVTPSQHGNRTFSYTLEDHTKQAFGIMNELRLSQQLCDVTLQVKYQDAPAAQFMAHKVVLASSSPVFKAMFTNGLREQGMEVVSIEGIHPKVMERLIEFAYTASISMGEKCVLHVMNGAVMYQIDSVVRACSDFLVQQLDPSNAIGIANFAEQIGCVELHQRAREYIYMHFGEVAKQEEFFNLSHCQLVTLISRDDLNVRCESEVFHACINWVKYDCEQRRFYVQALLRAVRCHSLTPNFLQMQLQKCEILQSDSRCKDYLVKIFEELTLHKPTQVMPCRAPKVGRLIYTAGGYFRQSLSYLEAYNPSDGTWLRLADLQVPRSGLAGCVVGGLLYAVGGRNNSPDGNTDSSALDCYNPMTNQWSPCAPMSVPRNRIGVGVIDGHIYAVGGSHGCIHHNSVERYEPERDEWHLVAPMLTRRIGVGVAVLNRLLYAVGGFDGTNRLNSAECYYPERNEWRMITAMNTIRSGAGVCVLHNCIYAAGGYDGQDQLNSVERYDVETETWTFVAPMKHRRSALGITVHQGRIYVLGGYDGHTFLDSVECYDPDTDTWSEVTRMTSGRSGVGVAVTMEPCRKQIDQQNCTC
RTF Ca sens inh – cardiac RTF calcium sensitivity inhibitors, primary screen, biochemical, IANBD-TnC fluorescence, EC70 calcium | inhibition, % at 7.15 µM | 340,000 tested, 0.12% active | IANBD-labeled cardiac RTF, Ca2+ fluorescence | AID 493244, 2011;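 active = inhibition above the mean inhibition of all tested compounds plus 3 SD, cut at about 17% in these data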;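 also: assay run at fixed EC70 calcium of 1.6 mM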
E coli Lon inh – inhibitors of E. coli Lon protease, primary screen, biochemical, fluorescence polarization; P0A9M0; purified E. coli Lon protease; inhibition, % at 7.94 µM; 360,000 tested, 0.42% active; AID 602123, 2011; in the data active = inhibition above about 13%, passing the limit was not always enough
LANA DNA inh – inhibitors of KSHV C-LANA binding to DNA, primary screen, biochemical, fluorescence polarization, FAM-LBS DNA, MBP-C-LANA, single point; 340,000 tested, 0.078% active; Kaposi's sarcoma herpesvirus LANA C-terminal domain (residues 932-1162) DNA binding; inhibition, % at 9 µM;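 active = highest replicate inhibition at or above 60% at 9 µM, even if other replicates fall short; inactive = all replicates below 60% inhibition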
cardiac RTF act – cardiac RTF calcium sensitivity activators, primary screen, biochemical, IANBD-TnC fluorescence, EC20 calcium. Troponin I, cardiac muscle (Homo sapiens) + Troponin T, cardiac muscle (Homo sapiens) + …. IANBD-labeled TnC RTF fluorescence at EC20 calcium; 0% EC20 calcium, 100% full calcium. activation, % at 7.2 µM. 340,000 tested, 0.24% active. AID 493008, 2010;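 active = activation above the mean over all tested compounds plus 3 SD, cut at about 30% in these data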;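 also: rise in fluorescence read as greater calcium sensitivity of cardiac thin filaments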
Each line names hits and unclear results; the compound was inactive in the other large screens.

N=c1c(S(=O)(=O)c2ccccc2)cc2c(=O)n3ccccc3nc2n1C1CCCC1	none
COc1ccc2nc(CCN(C)C(=O)C3CCC(=O)N(Cc4cccc(F)c4)C3)[nH]c2c1 (stereo unspecified)	none
CCOC(=O)Cn1c(=O)c(-c2cc(Br)ccc2N)nc2ccccc21	cardiac RTF act 44
COc1ccc(OC)c(C(C)NC(=O)C23CC4CC(CC(C4)C2)C3)c1 (stereo unspecified)	LANA DNA inh 109
Cc1cc(/C=C2\SC(=S)N(Cc3ccco3)C2=O)c(C)n1-c1cccnc1	cardiac RTF act 89
C=CCn1c(C)c(/C=C/c2cc[n+](C)cc2)c2ccccc21	cardiac RTF act 114
CC(=O)Nc1sc(/C(C#N)=C\c2cccc(Cl)c2)nc1-c1ccc(C)cc1	cardiac RTF act 43
O=C(Nc1ccccc1F)c1coc(=O)c(Br)c1	LANA DNA inh 87
O=C(NCc1ccc(Cl)cc1)C1CCN(c2cnccn2)CC1	cardiac RTF act 30.2
CCN1CCc2c(sc(NC(=O)Cc3ccccc3)c2C(N)=O)C1	none
Cc1ccccc1Nc1ncccc1C(=O)N1CCOCC1	E coli Lon inh 56.5
Cc1ccc(/C=C2\Oc3c(ccc(O)c3CN3CCN(CCO)CC3)C2=O)cc1	cardiac RTF act 32
O=C(NC1CC1)c1ccc(-c2cnc3cccnn23)cc1	none (no result: Keap1-Nrf2 PPI, RTF Ca sens inh, LANA DNA inh, cardiac RTF act)
COc1cc(OC)cc(C(=O)N[C@H](C(=O)OCC(=O)N2CCN(S(=O)(=O)c3ccc(C)cc3)CC2)C(C)C)c1	none
CC1(C)Cc2c(sc3ncnc(NN)c23)CO1	none
NC(=O)C1CCN(c2nc(-c3cccnc3)cs2)CC1	Keap1-Nrf2 PPI 13
Nc1ccc(C(=O)Nc2ccc3c(O)cc(S(=O)(=O)O)cc3c2)cc1	LANA DNA inh 115.5
CCNC(=O)C1CCCN(C(=O)c2ccc(C(F)(F)F)cc2)CC1 (stereo unspecified)	none (no result: Keap1-Nrf2 PPI, RTF Ca sens inh, LANA DNA inh, cardiac RTF act)
O=c1ccc2c(-c3ccccc3)c3ccc(O)cc3oc-2c1	Keap1-Nrf2 PPI 98, LANA DNA inh 142, cardiac RTF act active (no result: E coli Lon inh)
O=C(NC(Cc1ccccc1)C(=O)Oc1ccc2c(C(F)(F)F)cc(=O)oc2c1)OCc1ccccc1 (stereo unspecified)	E coli Lon inh 73.7
COCCN(C(=O)CN1CCc2ccccc21)c1c(N)n(Cc2ccccc2)c(=O)[nH]c1=O	none
NS(=O)(=O)c1ccc(N2N=C(c3ccccc3)CC2c2ccccc2Br)cc1 (stereo unspecified)	none
COc1ccc(OC)c2cc3ccccc3cc12	Keap1-Nrf2 PPI 25
CCCCn1c(N)c(N(CCOC)C(=O)CN2C(=O)C3CCCCC3C2=O)c(=O)[nH]c1=O (stereo unspecified)	none
O=C(O)c1ccccc1CSc1nnc2c(n1)[nH]c1ccccc12	none
COc1ccc(NS(=O)(=O)c2cccc(C(=O)N/N=C(\C)c3cccnc3)c2)cc1	none
CCN1CCC(NCCc2ccc(F)cc2)CC1	none
COc1ccc(OC)c(C=Nc2ccccc2-c2nc3ccccc3[nH]2)c1	none
O=[N+]([O-])c1ccc(Nc2ccccc2)c2nonc12	none
CCOC(=O)C1C(=O)NC(SC)=C(C#N)C1c1ccccc1F (stereo unspecified)	none
O=C(NNC(=O)c1cccc(S(=O)(=O)N2CCCCC2)c1)c1ccccc1	none
Cc1ccc(C(=O)CCC(=O)OCC(=O)N(CC(C)C)c2c(N)n(Cc3ccccc3)c(=O)[nH]c2=O)cc1	none
CN(C)c1ccc(O)c2c1CC1CC3[C@@H](N(C)C)C(=O)C(C(N)=O)=C(O)[C@]3(O)C(=O)C1=C2O (stereo partly specified)	LANA DNA inh 77
CC(OC(=O)/C(C#N)=C/c1ccc(N(C)C)cc1)C(=O)N(C)Cc1ccccc1 (stereo unspecified)	cardiac RTF act 30
COC(=O)CN1C(=O)S/C(=C/c2ccc(N3CCCCC3)o2)C1=O	cardiac RTF act 322
O=c1[nH]c2cc3ccccc3cc2nc1-c1nnnn1Cc1ccccc1	none (no result: Keap1-Nrf2 PPI, RTF Ca sens inh, LANA DNA inh, cardiac RTF act)
O=[N+]([O-])c1cnc(Sc2ccncn2)s1	none
O=C(/C=C/Sc1ccccc1)c1ccc(Cl)cc1	none
COc1ccc(C)cc1Nc1n[n+](-c2ccccc2)c(-c2cc([N+](=O)[O-])cc(OC)c2O)s1	cardiac RTF act 46.4
O=C(O)c1cccc2cccc(-c3c4ccc(=O)c(O)c-4oc4c(O)c(O)ccc34)c12	RTF Ca sens inh 78.8, LANA DNA inh 86.6
CCN(Cc1cccc(F)c1)C(=O)c1ccc2ccccc2n1	none
CCOc1ccccc1-c1c2cc(O)c(=O)cc-2oc2cc(O)c(O)cc12	Keap1-Nrf2 PPI active, E coli Lon inh 176, LANA DNA inh 158, cardiac RTF act active
N/C(=N\OC(=O)c1ccc(Cl)cc1)c1ccccn1	none
COCCN(CCOC)Cc1c(O)ccc2c1O/C(=C\c1ccco1)C2=O	LANA DNA inh 64.9, cardiac RTF act 68.9
O=C(c1cccnc1Nc1ccccc1F)N1CCOCC1	none
c1ccc(Nc2cccc3ccccc23)cc1	none
Cc1[nH]c(=O)c(C#N)c2c1COC(C)(C)C2	none
N#CC1=C(N)Oc2cc(O)c(Cl)cc2C1c1ccccc1F (stereo unspecified)	cardiac RTF act 33
CCN1C(=O)/C(=C/C=C2/CCCN2C)OC1=S	cardiac RTF act 32.5
COc1cccc(CNC(=O)CSc2nnc3c(n2)[nH]c2ccccc23)c1	none
CC1=C(C#N)C(=O)OC(C)(C)C1	Keap1-Nrf2 PPI 19.2
CN1C=CC=C/C1=C1/N=C(c2ccccc2)OC1=O	none
N#C/C(=C/c1ccc(N2CCCCC2)o1)C(=O)Nc1ccc2ccccc2c1	cardiac RTF act 166
CCOC(=O)C1C(=O)C=C(/C=C/c2ccc(N(C)C)cc2)CC1c1ccccc1 (stereo unspecified)	cardiac RTF act 108.1
CCN1CCN(Cc2c(O)ccc3c(=O)c(-c4ccccc4OC)coc23)CC1	none
N#C/C(=C/c1ccc(N2CCOCC2)o1)c1nc2ccccc2[nH]1	cardiac RTF act 244
CCN(CC)c1ccc(/C=C2\C(=N)N3N=C(CC(=O)N4CCOCC4)SC3=NC2=O)cc1	cardiac RTF act 38.0
COc1ccc(OC)c(-c2c3cc(O)c(=O)cc-3oc3cc(O)c(O)cc23)c1	Keap1-Nrf2 PPI active, E coli Lon inh active, LANA DNA inh 167, cardiac RTF act active
CC(=O)C1(O)C(C)CC2C3CC(F)C4(O)CC(O)CCC4(C)C3CCC21C (stereo unspecified)	none
CSC(=NS(=O)(=O)c1ccc(N)cc1)NS(=O)(=O)c1cccs1	LANA DNA inh 68.5
Cc1nn(C)c(C)c1S(=O)(=O)N(CC(=O)Nc1ccc2c(c1)OCO2)c1ccc(C(C)C)cc1	E coli Lon inh 16
O=[N+]([O-])c1ccc(Sc2cccc[n+]2[O-])c2nonc12	Keap1-Nrf2 PPI 19.6
Cc1cc(/C=C2\NC(=S)N(C)C2=O)ccc1N1CCCC1	cardiac RTF act 87
COc1cc(/C=C/C(=O)O)cc(S(=O)(=O)Nc2ccc(S(=O)(=O)N3CCCCC3)cc2)c1OC	none
